Measurements reported in the supplement of paper PMC3334620.
Over roughly 33,000 sequences, “E-score (-0.5 to 0.5)” has its median near -0.016; the highest 2% begin near 0.31. Many of the other results were omitted from the sample, so the highest values are more common in it than they were.

Biological target: Cst6 (UniProt P40535)
Assay: PBM E-score (8-mer binding enrichment) (E-score (-0.5 to 0.5)); higher = stronger / more preferred TF binding
Details: protein concentration: 200 nM; construct: GST-DNA-binding domain
Summary of the method: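 For each ungapped eight-base word taken together with its reverse complement, the Universal PBM Analysis Suite assigned an E-score. Binding data came from GST-tagged yeast transcription factors, applied at about 100-200 nM, on universal all-10-mer Agilent arrays made double-stranded by primer extension. Fluorescent anti-GST marked bound protein, and scans were normalised with masliner.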

Chain of UniProt P40535 (P40535 whole entry): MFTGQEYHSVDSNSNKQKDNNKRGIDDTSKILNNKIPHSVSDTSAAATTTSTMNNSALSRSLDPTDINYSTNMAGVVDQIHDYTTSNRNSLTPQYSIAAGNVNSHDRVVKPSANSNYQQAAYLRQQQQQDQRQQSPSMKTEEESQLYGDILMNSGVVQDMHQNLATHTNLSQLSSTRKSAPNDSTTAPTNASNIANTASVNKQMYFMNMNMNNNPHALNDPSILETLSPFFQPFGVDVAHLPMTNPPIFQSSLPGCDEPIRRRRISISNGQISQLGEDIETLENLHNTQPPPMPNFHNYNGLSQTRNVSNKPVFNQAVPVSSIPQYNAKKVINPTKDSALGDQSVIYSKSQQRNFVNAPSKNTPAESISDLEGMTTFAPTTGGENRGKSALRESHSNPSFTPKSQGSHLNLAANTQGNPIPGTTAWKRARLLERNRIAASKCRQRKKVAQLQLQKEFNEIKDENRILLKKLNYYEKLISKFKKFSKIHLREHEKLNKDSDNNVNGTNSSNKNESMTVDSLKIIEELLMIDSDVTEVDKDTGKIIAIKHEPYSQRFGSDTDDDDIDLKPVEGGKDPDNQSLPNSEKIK

Row | Sequence | PBM E-score
1 | CACAGTGG | -0.124
2 | AAATTAGT | 0.29
3 | CATCGTAG | 0.00214
4 | AGAATGAC | 0.354
5 | CTGGCGTC | -0.0408
6 | ATCATACC | 0.259
7 | GCACCAGC | -0.176
8 | ACATCAAG | 0.207
9 | GCGCGGCA | 0.264
10 | AATCATCA | 0.308
11 | AAATAATC | 0.178
12 | GGTTTTGA | 0.105
13 | CCTCATTC | -0.0459
14 | CGATGACA | 0.383
15 | CCGGCACC | -0.146
16 | GGTTGCAC | -0.136
17 | GACATCCC | -0.0212
18 | ATAATATA | 0.358
19 | GAAATTGA | 0.153
20 | CATTGCGC | 0.0683
21 | TGACCTAA | 0.362
22 | CGATTACC | -0.107
23 | ATAATGGA | 0.109
24 | ATCATCAG | 0.259
25 | CAAAAGCA | -0.0642
26 | ATATTAAA | 0.355

Row | Sequence | PBM E-score
27 | CATGACGC | 0.455
28 | AAAATTAG | 0.159
29 | ATAACGTC | 0.38
30 | ACTGTGTA | -0.043
31 | TCTTGACA | 0.053
32 | CGACGGGC | 0.0567
33 | ACGCCCGT | -0.0034
34 | AATGATAG | 0.174
35 | GGAAGTCA | -0.14
36 | TTACATAA | 0.433
37 | ACATCATG | 0.409
38 | AACCACCA | 0.00505
39 | AGTCACGA | 0.0257
40 | GGGTGACA | 0.243
41 | ATGCCGTA | 0.372
42 | ATGACACC | 0.228
43 | CCGTCAAG | -0.129
44 | ACGTACCG | 0.0475
45 | CGCTGACC | -0.0695
46 | ATGCATTA | 0.255
47 | CAGACGCA | -0.0613
48 | ACGAGGAT | -0.0239
49 | AGGTATGC | 0.111
50 | ATTTCGGG | 0.0105
51 | CGTGACGA | 0.386
52 | GATACCGC | -0.0789

Row | Sequence | PBM E-score
53 | ATTGTTAG | 0.129
54 | AGAAAAGA | 0.112
55 | GATGATAC | 0.127
56 | AATGACAT | 0.422
57 | TGCTACAA | 0.0326
58 | AAACGGCG | 0.369
59 | ATAATGTA | 0.203
60 | GAACGGTC | -0.223
61 | ACATCACT | 0.401
62 | ACCAGCAT | -0.104
63 | CTGACGAC | 0.216
64 | TGACGTCA | 0.5
65 | AACGCCGA | 0.23
66 | CAGTTGGC | -0.175
67 | AAATATAA | 0.233
68 | GAAAAAAA | 0.258
69 | ATCCCAGG | -0.234
70 | ACAAGCGT | 0.0465
71 | CCGTACCG | -0.0599
72 | GATTTCAA | -0.0222
73 | CACGTCAC | 0.489
74 | ACAAGTTG | -0.0486
75 | ATTACGGG | 0.00617
76 | GCATGACA | 0.288
77 | ACTCGTCT | -0.018
78 | CCAAACCC | -0.126

Row | Sequence | PBM E-score
79 | TCCCCACA | -0.103
80 | ATTGACGC | 0.265
81 | AATCACCA | 0.169
82 | CAGTAGAG | -0.0984
83 | ATGTCATC | 0.432
84 | ATAAGAAT | 0.253
85 | ATGTGACG | 0.433
86 | CTGAGGTA | 0.0121
87 | CTATAATA | 0.0135
88 | CTTATGTC | 0.105
89 | TATTACGA | 0.283
90 | TCGCGGCA | -0.0207
91 | ATTATATG | 0.306
92 | TCGTATAA | 0.145
93 | ATTGATGC | 0.262
94 | ACATGACG | 0.435
95 | GACGTAGC | 0.166
96 | GAAATGAC | 0.32
97 | GCGACTAA | 0.0201
98 | CGTCATAA | 0.476
99 | ATGTAAAA | 0.144
100 | ATGGAGCA | 0.0798
101 | CAAGCGAG | -0.00525
102 | CTCTGAAA | -0.0419
103 | ATGACGAG | 0.398
104 | AAGCCGAC | -0.231

Row | Sequence | PBM E-score
105 | TACCGTCA | 0.345
106 | CCACGGCC | -0.0591
107 | GGTCAATA | 0.0678
108 | ATTTTAAA | 0.308
109 | CTAATGAC | 0.252
110 | AACGTAAA | 0.274
111 | CCGCCGCA | 0.0944
112 | AGACAAAT | 0.159
113 | CAGACAAG | -0.14
114 | GAACGTAA | 0.277
115 | AGGCGCGA | 0.205
116 | AGGGTGAC | 0.345
117 | CTGCATCC | -0.101
118 | AGCAAGCA | -0.252
119 | CATAATAA | 0.267
120 | GCACGCAA | -0.0783
121 | CAGTGACG | 0.435
122 | ATTAGGTA | 0.261
123 | ATGTGGGG | -0.237
124 | TATTTAAA | 0.308
125 | AGGATGTG | -0.232
126 | AATTACAC | 0.116
127 | AATATGAG | 0.132
128 | GTAATTTA | 0.333
129 | CGTCATCC | 0.473
130 | ATATGTCC | 0.121

Row | Sequence | PBM E-score
131 | CTACGTGA | 0.0384
132 | AGGGTAGC | -0.17
133 | GACATCAA | 0.327
134 | CGCCTCAG | 0.00359
135 | CATCACCG | 0.305
136 | CAACAGCC | 0.153
137 | CAGCGGTA | 0.0522
138 | GCCGGCAA | -0.108
139 | AACGCCGG | -0.138
140 | CCTTGCAA | -0.186
141 | AAATAATG | 0.312
142 | ATAGTGAA | -0.00864
143 | AGTGACGC | 0.438
144 | CTAACAGC | -0.00671
145 | GGAGGTAA | -0.0533
146 | ACGCCGTG | 0.383
147 | AATATTAG | 0.185
148 | GCATTGTA | 0.047
149 | AGGGGTTC | -0.327
150 | CAGGGCGA | -0.00562
151 | TGGGGAAA | 0.0662
152 | ACGTTACC | 0.179
153 | ATCATCCC | 0.154
154 | AGTCACAG | -0.0682
155 | GCGACGCA | 0.0151
156 | ATGGCACG | 0.111

Row | Sequence | PBM E-score
157 | GAGGATTA | -0.125
158 | ACGCCGAC | 0.0423
159 | AATCCAAT | 0.139
160 | AAAATTAC | 0.257
161 | CATGACAC | 0.328
162 | CGTCAGAG | 0.365
163 | CTTACATC | 0.365
164 | ATAGCGGA | -0.107
165 | ACTCATAG | 0.152
166 | CGCGCGGA | 0.131
167 | GCGCCTAC | 0.136
168 | GGTAATAA | 0.247
169 | CCGCGCGC | 0.151
170 | ACGTCACA | 0.484
171 | AGCTAAGC | -0.156
172 | GTCAATGA | 0.235
173 | GAGAGAGC | -0.197
174 | GACGGCAC | 0.23
175 | GCCGTGAA | 0.184
176 | AGTACATC | -0.0114
177 | GGACGGGA | -0.285
178 | GGAATGAC | 0.255
179 | GCCATGAC | 0.284
180 | GGATGACA | 0.287
181 | CCGTCAGC | 0.0302
182 | GGGAAAAC | -0.0343

Row | Sequence | PBM E-score
183 | AGTATGAT | 0.235
184 | GGAGAATA | 0.103
185 | CTATCATA | 0.14
186 | TCGCCAGA | -0.0255
187 | ACTACGTG | -0.0819
188 | CCGCCGTC | 0.206
189 | GAGTCACC | 0.0602
190 | GAATAAAA | 0.216
191 | CGGTTAAG | -0.0846
192 | ACGTCAGC | 0.482
193 | GTAATCAA | 0.313
194 | ATGCGTCC | -0.213
195 | GTGCGGAA | -0.0138
196 | GATACGTA | 0.332
197 | CATATATC | 0.121
198 | AAATTACC | 0.199
199 | AGAACAAA | 0.34
200 | CCGTTATA | -0.00095
201 | ATTACACG | 0.205
202 | CCGATCTC | -0.145
203 | ACCCTGCT | -0.34
204 | GGCAGGAA | -0.21
205 | GGCACGCA | -0.0289
206 | ATGATATA | 0.31
207 | ATATTACC | 0.248
208 | AACTAAGG | 0.0828

Row | Sequence | PBM E-score
209 | ATGTCGTG | 0.0262
210 | AATTTTAT | 0.346
211 | AATTCGTC | 0.316
212 | AATTATTA | 0.321
213 | AGTTGCGA | 0.0793
214 | CGATACTA | 0.1
215 | CCTGCTTA | -0.0696
216 | TCTGGCCA | -0.0762
217 | GCGTCAGA | 0.313
218 | CAAATGAC | 0.248
219 | GGATCTAA | -0.0815
220 | ACTAGCCC | -0.0733
221 | TATAAATA | 0.294
222 | TATGATAA | 0.251
223 | ACGGCTCG | 0.312
224 | ATGACGGA | 0.417
225 | ACCATGAT | 0.146
226 | CCGGACGC | 8e-05
227 | ACTATTGA | 0.202
228 | CTATATAC | 0.338
229 | GTAATAAC | 0.197
